This note sets out measurements from PubChem BioAssay.

Unmarked numbers belong to inactive results. For some of these results: Results with a measured potency or affinity are listed apart. Active and inactive are the calls of the source. Unless noted, no rule for the calls is given here.

A short description of experiment [1]: antimalarial activity against Dd2 strain (AID 2302;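 active = growth inhibition above 50% at the single 2 µM test dose, taken to imply half-maximal potency below 2 µM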;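 also: 0% = DMSO untreated growth and 100% = chloroquine plus artemisinin killed control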). The conditions noted are these: P. falciparum Dd2 in RBCs, LDH growth readout, 72 h; at 2 µM; active compounds read high.
A short description of experiment [2]: HepG2 cytotoxicity, primary screen, cytotoxicity control for P. falciparum antimalarial project, cell-based, ATP luminescence (AID 2303;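 active = inhibition above 50%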;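 also: 0% = DMSO wells and 100% = digitonin-killed cells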). As to conditions: HepG2 viability, 24-48 h, at 10 µM, active compounds read high.
The target of experiment [3] is L-lactate dehydrogenase (Plasmodium falciparum (isolate CDC / Honduras)) (UniProt Q27743). Description: PfLDH activity inhibition – cell lysate, 3D7 strain, counter-screen for P. falciparum growth inhibition project (AID 2304).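 Also: 0% = vehicle and 100% = reference inhibitor.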 The conditions noted are these: P. falciparum 3D7 crude extract, LDH APAD/NBT absorbance; at 2 µM; active compounds read high. Background: The purpose of a counterscreen is to sort out artefacts and off-target activity.
Chain of L-lactate dehydrogenase (Plasmodium falciparum (isolate CDC / Honduras)) (Q27743 whole entry, looked up): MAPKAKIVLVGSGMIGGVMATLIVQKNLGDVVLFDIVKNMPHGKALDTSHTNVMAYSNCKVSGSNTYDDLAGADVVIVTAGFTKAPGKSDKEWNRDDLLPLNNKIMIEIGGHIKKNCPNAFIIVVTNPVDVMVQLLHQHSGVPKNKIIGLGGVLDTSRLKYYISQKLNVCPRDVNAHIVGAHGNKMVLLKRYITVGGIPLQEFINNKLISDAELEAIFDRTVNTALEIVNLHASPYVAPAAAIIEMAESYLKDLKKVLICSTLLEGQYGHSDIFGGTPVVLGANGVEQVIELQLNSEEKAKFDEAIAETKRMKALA

The nature of experiment [4]: inhibition of 3D7 malaria parasite growth – strain 3D7 (AID 2306).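 Also: 0% = DMSO wells and 100% = chloroquine plus artemisinin control wells.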 The conditions noted are these: P. falciparum 3D7 erythrocytic growth, LDH absorbance, 72 h; at 2 µM; active compounds read high.
Experiment [5] deals with Calcium-dependent protein kinase 1 (Plasmodium falciparum (isolate 3D7)) (UniProt P62344). As to the kind of experiment: PfCDPK1 kinase inhibitors, biochemical, TCAMS library (AID 1159585; cut-off not given, nearly all actives have IC50 up to about 0.98 µM;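 also: inhibitors leave more ATP so luminescence rises with inhibition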). As to conditions: recombinant PfCDPK1, Kinase-Glo ATP depletion luminescence. A general note: Kinase-Glo measures the ATP left after a reaction by luminescence.
Chain of Calcium-dependent protein kinase 1 (Plasmodium falciparum (isolate 3D7)) (P62344 whole entry, looked up): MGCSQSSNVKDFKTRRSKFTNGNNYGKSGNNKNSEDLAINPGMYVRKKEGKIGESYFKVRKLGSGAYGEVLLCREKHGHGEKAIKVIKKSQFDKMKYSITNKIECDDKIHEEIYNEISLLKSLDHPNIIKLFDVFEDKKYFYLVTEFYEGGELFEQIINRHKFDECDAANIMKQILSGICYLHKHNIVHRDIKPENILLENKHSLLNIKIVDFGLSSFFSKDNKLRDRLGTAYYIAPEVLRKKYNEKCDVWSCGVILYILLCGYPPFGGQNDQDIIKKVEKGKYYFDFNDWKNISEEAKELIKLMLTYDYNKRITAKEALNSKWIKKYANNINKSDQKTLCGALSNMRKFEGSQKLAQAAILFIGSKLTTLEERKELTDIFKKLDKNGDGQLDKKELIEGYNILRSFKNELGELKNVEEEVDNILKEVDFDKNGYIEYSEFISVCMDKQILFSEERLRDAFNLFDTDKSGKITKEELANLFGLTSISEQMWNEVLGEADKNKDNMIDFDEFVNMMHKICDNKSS
Experiment [6] addresses Plasmodium falciparum protein kinase 6 (PK6, PF3D7_1337100) (UniProt Q8IDW1). Description: PfPK6 kinase inhibitors, biochemical, TCAMS library (AID 1159586). The conditions noted are these: recombinant PfPK6, Kinase-Glo ATP depletion luminescence.
In experiment [7] the target is Protein kinase 7 (PK7), Plasmodium falciparum 3D7 (PF3D7_0213400) (UniProt Q7YTF7). As to the kind of experiment: inhibition of Plasmodium PK7 catalytic activity – biochemical, TCAMS antimalarial set, Kinase-Glo luminescence (AID 1159587). As to conditions: recombinant PfPK7, Kinase-Glo ATP depletion luminescence.
Chain of Protein kinase 7 (PK7), Plasmodium falciparum 3D7 (PF3D7_0213400) (Q7YTF7 1-343): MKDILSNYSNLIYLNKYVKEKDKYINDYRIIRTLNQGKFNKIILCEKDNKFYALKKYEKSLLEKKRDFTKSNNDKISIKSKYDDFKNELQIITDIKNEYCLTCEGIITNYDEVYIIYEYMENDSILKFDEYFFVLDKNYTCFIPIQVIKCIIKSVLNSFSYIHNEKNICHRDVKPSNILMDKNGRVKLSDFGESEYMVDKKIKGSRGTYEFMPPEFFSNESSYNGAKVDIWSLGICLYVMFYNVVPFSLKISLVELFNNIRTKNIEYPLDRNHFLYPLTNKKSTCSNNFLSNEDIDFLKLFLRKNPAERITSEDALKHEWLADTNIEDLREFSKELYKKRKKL
Experiment [8] deals with Calcium-dependent protein kinase 4 (Plasmodium falciparum (isolate 3D7)) (UniProt Q8IBS5). Description: PfCDPK4 kinase inhibitors, biochemical, TCAMS library (AID 1159588; cut-off not given, nearly all actives have IC50 up to about 0.91 µM). As to conditions: recombinant PfCDPK4, Kinase-Glo ATP depletion luminescence.
Chain of Calcium-dependent protein kinase 4 (Plasmodium falciparum (isolate 3D7)) (Q8IBS5 whole entry, looked up): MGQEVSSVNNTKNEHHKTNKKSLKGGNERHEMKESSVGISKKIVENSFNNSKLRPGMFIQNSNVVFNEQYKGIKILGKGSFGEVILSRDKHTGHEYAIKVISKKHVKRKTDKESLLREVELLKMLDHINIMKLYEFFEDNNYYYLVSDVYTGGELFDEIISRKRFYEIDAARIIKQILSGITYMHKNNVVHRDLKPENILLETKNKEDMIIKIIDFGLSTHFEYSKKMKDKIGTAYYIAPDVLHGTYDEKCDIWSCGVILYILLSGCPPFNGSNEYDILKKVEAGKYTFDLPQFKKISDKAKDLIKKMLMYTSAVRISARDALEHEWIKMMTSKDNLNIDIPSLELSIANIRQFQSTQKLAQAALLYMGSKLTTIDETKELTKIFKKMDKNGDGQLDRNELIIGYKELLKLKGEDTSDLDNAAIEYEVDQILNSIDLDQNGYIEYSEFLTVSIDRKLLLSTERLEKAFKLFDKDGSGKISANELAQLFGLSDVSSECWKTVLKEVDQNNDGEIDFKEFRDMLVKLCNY

Chain of Plasmodium falciparum protein kinase 6 (PK6, PF3D7_1337100) (Q8IDW1 1-305): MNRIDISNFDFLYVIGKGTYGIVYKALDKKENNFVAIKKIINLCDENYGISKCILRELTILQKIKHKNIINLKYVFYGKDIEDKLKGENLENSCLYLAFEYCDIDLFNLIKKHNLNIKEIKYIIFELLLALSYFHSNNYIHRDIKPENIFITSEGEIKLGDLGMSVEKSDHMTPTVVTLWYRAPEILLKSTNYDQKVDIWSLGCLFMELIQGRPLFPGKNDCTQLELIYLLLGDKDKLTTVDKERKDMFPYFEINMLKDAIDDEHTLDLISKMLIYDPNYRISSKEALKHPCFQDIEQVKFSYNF

The term inhibition denotes the relative decrease from the control value, in per cent. As for `Clc1ccc(OCCC2CCN(CCCCCCN3CCCCC3)CC2)cc1Cl`, the values for the growth inhibition in experiment [1] and in experiment [4] were 36% and 97% (active), respectively. Moreover, the values for the inhibition in experiment [2] and in experiment [3] were 86% (active) and 9%, respectively. Also, the outcome in experiment [5], in experiment [6], in experiment [7] and in experiment [8] was inactive.
As for `CC(C)CNCc1ccc(-c2ccc(CN(CCCN3CCN(C)CC3)C(=O)/C=C/c3ccccc3)cc2)cc1`, the growth inhibition in experiment [1] is 93% (active); in experiment [4], 99% (active). Moreover, the inhibition in experiment [2] is 57% (active); in experiment [3], 3%. Further, the outcome in experiment [5], in experiment [6], in experiment [7] and in experiment [8] was inactive.
`c1ccc(CN2CCC(NCc3ccc(-c4cccc(CNC5CCCC5)c4)cc3)CC2)cc1`: the growth inhibition in experiment [1] was 100% (active); in experiment [4], 101% (active). Further, the inhibition is 55% (active) in experiment [2] and -8% in experiment [3]. Also, the result in experiment [5], in experiment [6], in experiment [7] and in experiment [8] was inactive.
For `CNC(=O)Cc1ccc(C(=O)Nc2cccc(-c3cccc(-c4nc5c(C)cccc5[nH]4)c3)c2)cc1`, the growth inhibition in experiment [1] is 53% (active); in experiment [4], 96% (active). Further, the inhibition in experiment [2] was 15%; in experiment [3] it was 0%. Besides, the result in experiment [5], in experiment [6], in experiment [7] and in experiment [8] was inactive.
With `FC(F)(F)c1ccc(CNCC2CCN(Cc3ccc4c(c3)OCO4)CC2)cc1`, the values for the growth inhibition in experiment [1] and in experiment [4] were 12% and 80% (active), respectively. The figures for the inhibition in experiment [2] and in experiment [3] were 27% and -5%, respectively. In addition, the result in experiment [5], in experiment [6], in experiment [7] and in experiment [8] was inactive.
As to `Cc1[nH]c(C)c(-c2ccc(-c3ccccc3Cl)nc2)c(=O)c1Cl`, the results for the growth inhibition in experiment [1] and in experiment [4] were 97% (active) and 98% (active), respectively. Besides, the inhibition is -1% in experiment [2] and -5% in experiment [3]. For the same compound, the outcome in experiment [5], in experiment [6], in experiment [7] and in experiment [8] was inactive.
Consider `CN1CCCC1CCNC(=O)[C@H](CC1CCCCC1)NC(=O)c1ccc(O)c(-c2ccc(Cl)c(Cl)c2)c1` (stereo not given in full), for which the growth inhibition was 35% in experiment [1] and 98% (active) in experiment [4]. Further, the inhibition in experiment [2] is 0%; in experiment [3] it was 3%. In addition, the outcome in experiment [5], in experiment [6], in experiment [7] and in experiment [8] was inactive.
Consider `N#Cc1ccc(CNCCCCCCNCc2ccc(C#N)c3ccccc23)c2ccccc12`, for which the growth inhibition in experiment [1] is 96% (active); in experiment [4], 102% (active). Also, the inhibition in experiment [2] is 51% (active); in experiment [3], -3%. Further, the outcome in experiment [5], in experiment [6], in experiment [7] and in experiment [8] was inactive.
As to `CC(C)C[C@@H](/C=N/N1CCOC1=O)NC(=O)[C@H](CC(C)C)NC(=O)c1ccc(OCCN2CCOCC2)cc1`, the results for the growth inhibition in experiment [1] and in experiment [4] were 87% (active) and 92% (active), respectively. Also, the inhibition in experiment [2] is 5%; in experiment [3], 6%. Further, the result in experiment [5], in experiment [6], in experiment [7] and in experiment [8] was inactive.
Take `Cc1cc(-c2ccc3c(c2)CCN(CCC2CCC(NC(=O)/C=C/c4cccc(Cl)c4)CC2)CC3)on1` (stereo not given): the growth inhibition in experiment [1] was 49%; in experiment [4] it was 101% (active). For the same compound, the results for the inhibition in experiment [2] and in experiment [3] were 16% and -4%, respectively. Also, the outcome in experiment [5], in experiment [6], in experiment [7] and in experiment [8] was inactive.
For `Cc1ccc(C2CCN(CCCCNC(=O)c3ccc(NC(=O)c4ccc(Cl)cc4)cc3)CC2)c(C)c1`, the growth inhibition was 10% in experiment [1] and 96% (active) in experiment [4]. For the same compound, the inhibition in experiment [2] was 23%; in experiment [3], -1%. The result in experiment [5], in experiment [6], in experiment [7] and in experiment [8] was inactive.
Consider `O=C(Nc1ccc(N2CCNCC2)nc1)c1oc(-c2ccccc2)nc1C(F)(F)F`, for which the results for the growth inhibition in experiment [1] and in experiment [4] were 62% (active) and 100% (active), respectively. Besides, the inhibition in experiment [2] is 7%; in experiment [3] it was 0%. The outcome in experiment [5], in experiment [6], in experiment [7] and in experiment [8] was inactive.
Consider `COc1ccc2c(c1)S(=O)(=O)N=C(N1CCCC1c1ccc(Cl)c(Cl)c1)N2C` (stereo not given), for which the growth inhibition in experiment [1] is 19%; in experiment [4], 89% (active). Moreover, the inhibition in experiment [2] is -2%; in experiment [3], 0%. Further, the result in experiment [5], in experiment [6], in experiment [7] and in experiment [8] was inactive.
For `O=C(NC1CCCCC1)N(Cc1ccccc1-c1ccc(CNCCc2ccccc2)cc1)C1CCN(Cc2ccccc2)CC1`, the values for the growth inhibition in experiment [1] and in experiment [4] were 92% (active) and 90% (active), respectively. The inhibition is 96% (active) in experiment [2] and -6% in experiment [3]. In addition, the outcome in experiment [5], in experiment [6], in experiment [7] and in experiment [8] was inactive.
For the compound `Cc1cc(Nc2ccc(Cl)cc2)n2nc(C(F)(F)F)nc2n1`, the growth inhibition was 95% (active) in experiment [1] and 97% (active) in experiment [4]. The inhibition in experiment [2] was 5%; in experiment [3], -1%. In addition, the outcome in experiment [5], in experiment [6], in experiment [7] and in experiment [8] was inactive.
On to `Cc1nnc2c(NC(=O)NC3CCCC3)cc3ccc(-c4cccc(CN5CCN(C)CC5)c4)cc3n12`, for which the growth inhibition is 68% (active) in experiment [1] and 91% (active) in experiment [4]. Further, the figures for the inhibition in experiment [2] and in experiment [3] were 54% (active) and 2%, respectively. Also, the outcome in experiment [5], in experiment [6], in experiment [7] and in experiment [8] was inactive.
As for `Nc1ccc2[nH]cc(C3CCN(CC4CCC(NC(=O)/C=C/c5ccccc5Cl)CC4)CC3)c2n1` (stereo not given), the figures for the growth inhibition in experiment [1] and in experiment [4] were 45% and 100% (active), respectively. Further, the inhibition in experiment [2] is 7%; in experiment [3], -3%. Moreover, the result in experiment [5], in experiment [6], in experiment [7] and in experiment [8] was inactive.
As for `COc1ccc2nccc([C@@H](O)CN3CCC(NC[C@H](Cc4ccccc4)NC(=O)OC(C)(C)C)CC3)c2c1`, the growth inhibition in experiment [1] is 86% (active); in experiment [4], 98% (active). For the same compound, the inhibition in experiment [2] was 18%; in experiment [3], 6%. Also, the result in experiment [5], in experiment [6], in experiment [7] and in experiment [8] was inactive.
For the compound `CC(=O)Oc1c(C2CCN(CCCCNC(=O)c3ccc(NC(=O)c4ccc(Cl)cc4)cc3)CC2)ccc2ccccc12`, the growth inhibition is 92% (active) in experiment [1] and 101% (active) in experiment [4]. Further, the inhibition in experiment [2] was 24%; in experiment [3], -6%. In addition, the result in experiment [5], in experiment [6], in experiment [7] and in experiment [8] was inactive.
As to `COc1ccc(C=CC(=O)Nc2ccc(N3CCCC3)cc2)cc1`, the growth inhibition was 9% in experiment [1] and 81% (active) in experiment [4]. The inhibition in experiment [2] and in experiment [3] was -1% each time. Also, the outcome in experiment [5], in experiment [6], in experiment [7] and in experiment [8] was inactive.
